{"source": "PubChem BioAssay AID1727", "about": "(National Center for Advancing Translational Sciences (NCATS), 2009)", "note": "The source made the active and inactive calls. Calls follow the shape of the dose curve; as a rule, active = well fitted curve in the direction sought with a large enough effect; inactive = no such curve, though single readings can be large or run the other way."}
{"molecular_target": "Epidermal growth factor receptor (Homo sapiens) (UniProt P00533)", "sequence (P00533 whole entry L858R, looked up)": "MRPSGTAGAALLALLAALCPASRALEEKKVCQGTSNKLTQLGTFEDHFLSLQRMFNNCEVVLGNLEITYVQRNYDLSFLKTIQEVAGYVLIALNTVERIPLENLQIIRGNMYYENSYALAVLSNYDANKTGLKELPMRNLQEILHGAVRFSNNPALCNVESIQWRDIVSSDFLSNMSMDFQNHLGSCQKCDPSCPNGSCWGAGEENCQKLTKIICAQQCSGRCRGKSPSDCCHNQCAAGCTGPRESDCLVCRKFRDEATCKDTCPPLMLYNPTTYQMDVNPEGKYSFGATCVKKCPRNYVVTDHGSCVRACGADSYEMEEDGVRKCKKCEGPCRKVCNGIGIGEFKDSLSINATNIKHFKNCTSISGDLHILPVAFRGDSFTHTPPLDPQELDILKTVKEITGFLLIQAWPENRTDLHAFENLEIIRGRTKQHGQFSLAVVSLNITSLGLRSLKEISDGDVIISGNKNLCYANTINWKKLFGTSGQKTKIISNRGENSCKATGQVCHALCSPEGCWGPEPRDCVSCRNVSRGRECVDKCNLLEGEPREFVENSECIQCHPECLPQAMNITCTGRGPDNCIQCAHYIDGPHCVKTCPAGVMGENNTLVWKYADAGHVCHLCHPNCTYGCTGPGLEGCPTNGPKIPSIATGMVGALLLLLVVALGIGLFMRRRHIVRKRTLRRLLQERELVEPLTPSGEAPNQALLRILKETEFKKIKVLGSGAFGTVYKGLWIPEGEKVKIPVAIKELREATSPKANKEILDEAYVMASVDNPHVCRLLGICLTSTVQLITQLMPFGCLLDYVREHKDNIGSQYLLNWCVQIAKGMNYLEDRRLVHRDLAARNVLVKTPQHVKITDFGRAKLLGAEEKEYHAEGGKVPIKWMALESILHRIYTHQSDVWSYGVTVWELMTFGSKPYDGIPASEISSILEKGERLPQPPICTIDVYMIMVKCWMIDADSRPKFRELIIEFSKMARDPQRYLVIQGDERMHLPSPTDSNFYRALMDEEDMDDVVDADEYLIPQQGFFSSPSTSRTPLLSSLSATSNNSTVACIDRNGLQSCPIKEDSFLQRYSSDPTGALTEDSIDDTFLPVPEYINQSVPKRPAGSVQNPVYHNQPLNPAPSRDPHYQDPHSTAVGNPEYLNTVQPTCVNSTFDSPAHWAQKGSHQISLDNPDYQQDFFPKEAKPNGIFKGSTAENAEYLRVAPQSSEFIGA", "test": "Assay for Inhibitors of the ERK Signaling Pathway using a Homogeneous Screening Assay: EGFR L858R Kinase Inhibition", "settings": "EGFR L858R kinase biochemical inhibition assay; series mostly up to 65.8 µM; activity, negative = inhibition: at the top concentration", "text": "qHTS Assay for Inhibitors of the ERK Signaling Pathway using a Homogeneous Screening Assay\nNIH Chemical Genomics Center [NCGC]\nNIH Molecular Libraries Screening Centers Network [MLSCN]\nAssay Submitter (PI): Dr. Wei Zheng, NCGC/NIH\nThe Ras/extracellular-signal-regulated kinase (ERK) mitogen activated protein (MAP) kinase signaling pathway (ERK1/2 cascade) plays is a key role in transmitting signals from the cell surface to the nucleus (Nishida and Gotoh 1993; Chang and Karin, 2001). The cascade is initiated by the small G-protein Ras, which recruits Raf […], where activation occurs. Alternatively, this pathway can be activated by elevating intracellular cAMP.\nActivation of the ERK pathway is essential in increased cell division and cell survival. Sustained and constitutive activation of the ERK pathway, however, has been linked to uncontrolled cell proliferation, increased cell survival, and tumor progression. Thus, the ERK has been as an attractive target for cancer chemotherapy in the past few years (Sebolt-Leopold and Herrera, 2004). Given its physiological and pathological importance, assessment of ERK phosphorylation has been broadly performed in both basic research and drug discovery. Most assays for the measurement of ERK phosphorylation use the antibody-based detection methods, such as western blot and ELISA. These assays require multiple reagent additions with cell wash steps and are not suitable for high-throughput screening.\nThe current cell-based ERK phosphorylation assay was performed using AlphaScreen platform. AlphaScreen is a two bead-based proximity-dependent chemical energy transfer luminescent assay platform. The assay reagents (ERK SureFire(TM) kit) were supplied from TGR BioSciences (Australia). […]\nThe HTRF kinase assay (components supplied as kit by Cisbio) was chosen for the EGFR and EGFR mutant enzyme assays that applied the time resolved fluorescence resonance energy transfer (TR-FRET) principle. […]"}
{"compound": "CCn1nc(-c2ccccc2)nc2c(=O)n(C)c(=O)nc1-2", "activity, negative = inhibition": "-0.966% [at 21.9 µM] (inactive)"}
{"compound": "Cc1nc2c(=O)n(C)c(=O)nc-2n(C)n1", "activity, negative = inhibition": "11.6% (inactive)"}
{"compound": "CN1CCN(c2cccc3c2C(=O)c2ccccc2C3=O)CC1", "activity, negative = inhibition": "8.93% (inactive)"}
